Source: PubChem (The Scripps Research Institute Molecular Screening Center)
Shown are actives, neighbours in structure and some others; about 4.6% of the full set was active somewhere.
Wee1 degr inh – human Wee1 degradation inhibition, primary screen. reporter increase, % at 5 µM. HeLa Luc-Wee1K328M stability, luciferase luminescence; 100% = proteasome inhibitor MG132 effect. 220,000 compounds, 1.2% hits;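 active means activation above the mean of all tested compounds plus 3 SD, set per screening run, cut at about 8.8% in these data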;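 further: cells exposed to compound for 20 h before luminescence read; 0% = DMSO alone and 100% = MG132 at 30 µM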
Target sequence (P30291 whole entry K328M): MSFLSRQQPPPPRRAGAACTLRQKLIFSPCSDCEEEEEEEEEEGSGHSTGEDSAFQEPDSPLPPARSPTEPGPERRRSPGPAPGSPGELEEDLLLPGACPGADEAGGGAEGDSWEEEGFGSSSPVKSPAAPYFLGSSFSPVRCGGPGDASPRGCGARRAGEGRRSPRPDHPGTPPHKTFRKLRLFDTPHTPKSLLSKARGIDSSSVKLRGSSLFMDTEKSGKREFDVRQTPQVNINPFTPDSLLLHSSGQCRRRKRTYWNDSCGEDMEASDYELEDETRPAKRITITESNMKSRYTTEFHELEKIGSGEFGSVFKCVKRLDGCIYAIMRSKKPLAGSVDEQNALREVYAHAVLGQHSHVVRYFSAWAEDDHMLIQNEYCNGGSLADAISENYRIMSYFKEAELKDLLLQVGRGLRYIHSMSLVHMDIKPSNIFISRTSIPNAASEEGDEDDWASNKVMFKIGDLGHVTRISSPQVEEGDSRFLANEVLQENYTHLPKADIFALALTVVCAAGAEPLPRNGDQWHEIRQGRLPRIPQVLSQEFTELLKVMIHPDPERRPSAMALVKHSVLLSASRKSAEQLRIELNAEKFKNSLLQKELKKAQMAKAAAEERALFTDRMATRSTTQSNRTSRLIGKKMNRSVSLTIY
hgDAF12 agonist – agonists of H. glycines DAF-12 nuclear receptor | HEK293 GAL4-hgDAF12 UAS-luciferase reporter, agonist luminescence; normalized to butyrate control | activation, % at 6.8 µM | 370,000 compounds, 1.8% hits | AID 687014;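 active means activation above a cutoff set at the mean of all screened compounds plus 3 SD, cut at about 10% in these data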;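 further: 0% = DMSO wells and 100% = sodium butyrate wells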
DAX1 inh-1 – inhibits human nuclear receptor DAX1; 340,000 compounds, 0.99% hits; P51843; AID 504766; inhibition, % at 6.75 µM; HEK293 Gal4-DAX1 luciferase reporter, luminescence;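 active means inhibition above the mean over all tested compounds plus 3 SD, cut at about 4.2% in these data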;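 further: 0% = DAX1-transfected cells with DMSO and 100% = empty-vector control cells with DMSO; inhibition shows as a rise in luminescence from relieved DAX1 repression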
ssDAF12 agonist – S. stercoralis DAF-12 activation, primary screen; 370,000 compounds, 1% hits; AID 652126; activation, % at 6.8 µM; HEK293 ssDAF-12/GRIP1 lit1-tk-luc reporter, luminescence; % of 3 µM dafachronic acid response;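 active means activation above the mean over all tested compounds plus 3 SD, cut at about 0.9% in these data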;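 further: 0% = DMSO-only wells and 100% = 3 µM delta7-dafachronic acid wells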
hcDAF-12 act – activates DAF-12 receptor from parasite H. contortus | HEK293 hcDAF-12 lit1-tk-luc reporter, luminescence; 0% DMSO, 100% Δ7-dafachronic acid | activation, % at 6.8 µM | 370,000 compounds, 1.4% hits;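 active means activation above the mean of all tested compounds plus 3 SD, cut at about 5.5% in these data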;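 further: 100% = response to 3 µM Δ7-dafachronic acid high control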
DAX1 inh-2 – inhibitors of DAX1 repression of SF-1 activated StAR promoter; HEK293T StAR-luciferase reporter, SF-1/DAX-1 repression relief; inhibition, % at 6.8 µM; 370,000 compounds, 1.1% hits;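 active means inhibition above the mean over all tested compounds plus 3 SD, cut at about 3.6% in these data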;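 further: 0% = DAX-1 cells with DMSO and 100% = cells lacking DAX-1 with DMSO; higher inhibition means more luminescence from relief of DAX-1 repression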
LXR ag – LXR-beta agonism as hcDAF-12 counter-screen; shares compounds with hcDAF-12 act; HEK293 Gal4-LXR tk-luc reporter, luminescence, 24 h; normalized: DMSO 0%, positive control 100%; activation, % at 6.8 µM; 3,400 tested, under 10 active; AID 743027;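 active means mean percent activation of the reporter above a cutoff set as the average over tested compounds plus their standard deviation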
hcDAF12 conf – hcDAF-12 agonism, confirmation assay | shares compounds with hcDAF-12 act | HEK293 hcDAF-12 lit1-tk-luc reporter, luminescence; % of Δ7-dafachronic acid response | activation, % at 6.8 µM | 3,400 compounds, 61% hits;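 active means mean activation across triplicate tests above the threshold derived from the earlier primary screen, cut at about 5.5% in these data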;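 further: 0% = DMSO only wells and 100% = 3 µM Δ7-dafachronic acid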
hgDAF12 conf – confirmation of H. glycines DAF-12 agonists; shares compounds with hgDAF12 agonist; HEK293 GAL4-hgDAF12 luciferase reporter, agonist mode; percent of butyrate response; activation, % at 6.8 µM; 3,300 compounds, 80% hits; AID 743050;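 active means mean activation over triplicate wells above the hit cutoff derived from the earlier primary screen, cut at about 11% in these data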;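 further: 0% = DMSO low control and 100% = 2 mM sodium butyrate high control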
LXRb DAF12 ctr – LXR-beta agonism as DAF-12 counter-screen; AID 743051; activation, % at 6.8 µM; HEK293 Gal4-LXR luciferase reporter, 24 h; shares compounds with hgDAF12 agonist; 3,300 tested, under 10 active;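 active means mean activation of the triplicate above a set limit carried over from the primary screen, none filed active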
Active calls of the source: *; . = no result shown.

SMILES | Wee1 degr inh | hgDAF12 agonist | DAX1 inh-1 | ssDAF12 agonist | hcDAF-12 act | DAX1 inh-2 | LXR ag | hcDAF12 conf | hgDAF12 conf | LXRb DAF12 ctr
O=C(CNC(=O)c1ccccc1F)c1ccccc1 | . | 17* | 2 | 1.1* | 7.0* | 2 | 1 | 5 | 14* | 1
O=C(Nc1ccc(Cl)cc1)C1=Cc2ccccc2OC1 | 5 | 18* | 2 | 1.3* | 9.6* | 3 | 1 | 8.0* | 22* | 1
CCOc1ccc(-n2nc3ccc(N)cc3n2)cc1 | . | -2 | -2 | -2 | -3 | 0 | . | . | . | .
CCCCn1nnnc1C(C1CC1)N1CCN(C/C=C/c2ccccc2)CC1 (centres undefined) | . | 0 | . | -1 | -2 | -2 | . | . | . | .
CC12COC3(C(=O)Nc4ccc5ccccc5c4)CC1CCC32C (centres undefined) | 9.3* | 19* | 2 | 1.9* | 7.3* | 2 | 1 | 6.9* | 16* | 0
Cn1nc(C(C)(C)C)cc1C(=O)N1CCCCC1c1cc(C(=O)Nc2ccc(F)c(Cl)c2)no1 (centres undefined) | . | -5 | . | -1 | -2 | -3 | . | . | . | .
COc1cc(/C=N/NC(=O)c2cc(-c3cccc(OC(C)C)c3)nc3ccccc23)ccc1O | . | -6 | -4 | -1 | 0 | 0 | . | . | . | .
NC(=O)CSc1nnc2ccc(-c3ccc(Cl)cc3)nn12 | 1 | -2 | 0 | 0 | -1 | -1 | . | . | . | .
COc1ccc(CN(C(=O)c2cc3ccccc3oc2=O)C2CCS(=O)(=O)C2)cc1 (centres undefined) | 0 | 1 | 1 | -1 | 3 | 0 | . | . | . | .
COc1ccc(-c2csc(-n3cccn3)n2)cc1 | . | 14* | 4 | 0 | 7.0* | 2 | 1 | 5 | 18* | 1
CN(C)C=Nc1ccc2nn(-c3ccccc3)nc2c1 | 3 | 15* | 3 | 1.2* | 6.7* | 4.4* | 2 | 8.2* | 22* | 1
CCN(CCC(=O)O)c1ccccc1 | -1 | -2 | 0 | -1 | -1 | 0 | . | . | . | .
CC(=O)Nc1sc2c(c1-c1nc3ccccc3s1)CCCN(C(C)C)C2 | . | 24* | . | 7.3* | 42* | . | 2 | 21* | 6 | 1
COc1ccc2c(c1)CCc1c-2n[nH]c1C(=O)NCCC(C)C | . | 15* | 2 | 0 | 6.8* | 4.0* | 1 | 4 | 17* | 1
CC(=O)Nc1ccccc1C | . | -2 | 1 | -1 | 1 | 0 | . | . | . | .
O=C(NC1CCCCCC1)c1cc2ccccc2oc1=O | . | 13* | 1 | 0.9* | 7.5* | 4.0* | 1 | 3 | 16* | 1
CCCOc1ccc(-c2nc(OC)c3ccccc3n2)cc1 | -2 | 17* | 1 | 2.6* | 16* | 4.1* | 0 | 4 | 3 | 0
Fc1cccc(/C=N/Nc2ncnc3nc[nH]c23)c1 | -1 | 1 | 0 | -1 | 2 | 3 | . | . | . | .
CSc1nc2ccc(NC(=O)c3ccc(=O)n(C)n3)cc2s1 | 1 | 4 | -1 | 0 | 4 | 1 | . | . | . | .
O=[N+]([O-])c1cccc(-c2csc(Nc3ccccc3)n2)c1 | 2 | 14* | 2 | 0.9* | 6.8* | 0 | 1 | 8.0* | 17* | 0
NCCc1c(C(=O)O)[nH]c2ccc([N+](=O)[O-])cc12 | -4 | -1 | 1 | -2 | 0 | 0 | . | . | . | .
COC(=O)Cn1c(=NC(=O)C2CC2)sc2c(C)cc(C)cc21 | 0 | 0 | -1 | -1 | -1 | 0 | . | . | . | .
